The text below walks through data of PubChem BioAssay AID588651 (The Scripps Research Institute Molecular Screening Center, 2011).

Each structure is given as a SMILES string. Calls of active or inactive are those of the source. Cut-off read from the data, not from the text of the source: active = inhibition above about 65%; inactive = the rest.

This assay has as its system Antitargets. Nature of the assay: Fam108b inhibitors and proteome off-target selectivity – biochemical, gel-based ABPP, recombinant soluble Fam108b, HTS hits, complex proteome, late-stage follow-up (AID 588651).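 Note: Fam108b spiked into mouse brain membrane proteome; tested at 20 µM.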 The settings on record: FP-rhodamine labeling in proteome.
As to `O=C(O)c1ccc(S(=O)(=O)/N=C2\C=C(Nc3ccccc3F)C(=O)c3ccccc32)cc1`, the outcome was inactive.

Take `O=C(NC1CCCCC1)c1sc(=S)n2c1[nH]c(=O)c1ccccc12`: the result was inactive.

In the case of `Oc1ccc(C=NNc2ccnc3cc(Cl)ccc23)cc1O`, the result was inactive.

As for `O=C(Nc1cccc(C(F)(F)F)c1)Nc1ccc(N2CCCC2)c(S(=O)(=O)Nc2ccccc2Cl)c1`, the outcome was active.

On to `Oc1c(Cl)cc(Cl)c(Cl)c1Cc1c(O)c(Cl)cc(Cl)c1Cl`, for which the result was inactive.

Take `CCc1ccc(S(=O)(=O)N=C2C=C(Sc3ncn[nH]3)C(=O)c3ccccc32)cc1`: the result was inactive.

For `CCNc1ccc2noc3c2c1C(=O)c1ccccc1-3`, the result was inactive.

Take `COc1ccc2ccccc2c1C(O)c1nccn1C` (centres undefined): the result was inactive.

As for `O=C(Nc1cccc(-c2csc(Nc3ccc(Cl)cc3)n2)c1)c1cc([N+](=O)[O-])cc(C(F)(F)F)c1`, the result was inactive.

Turning to `Brc1ccc(-c2csc(Nc3nc(-c4ccc(Br)cc4)cs3)n2)cc1`, the outcome was inactive.

In the case of `CCOc1cc(/C=C2\C(=O)N(c3nc(-c4ccc(Br)cc4)cs3)N=C2c2ccccc2)ccc1O`, the outcome was active.

For `CSC[C@@H]1NC(=S)N(c2ccc(C)cc2)C1=O`, the result was inactive.

For `O=c1cc(-c2ccc(O)c(-c3c(O)cc(O)c4c(=O)cc(-c5ccc(O)cc5)oc34)c2)oc2cc(O)cc(O)c12`, the result was active.

Consider `O=C(Nc1ccc(-c2csc(Nc3ccc(Cl)cc3)n2)cc1)c1cccc(C(F)(F)F)c1`, for which the result was active.

`Cc1ccc(S(=O)(=O)N=C2C=C(Sc3ncn[nH]3)C(=O)c3ccccc32)cc1`: the outcome was inactive.

Take `O=C(Nc1ccc(-c2csc(Nc3ccccc3)n2)cc1)c1cc([N+](=O)[O-])cc(C(F)(F)F)c1`: the result was inactive.

For `CC1CCCCN1S(=O)(=O)c1ccc(C(=O)Nc2ccccc2-c2nc3ccccc3[nH]2)cc1` (centres undefined), the result was inactive.

In the case of `CCN(CC)c1ccc(C2Nc3cccc4cccc(c34)N2)c(O)c1`, the result was inactive.

Take `CCCCCCCCCCCCCCCC[n+]1ccc(C=NO)cc1`: the outcome was inactive.

Turning to `COc1cc2c(cc1NC(=S)Nc1cccc(C(F)(F)F)c1)oc1ccccc12`, the result was inactive.

With `CCOC(=O)c1sc(NC(=O)Nc2ccc(Cl)cc2)cc1C`, the outcome was inactive.

For `Cc1cc(C)nc(SCc2ccc(C(=O)NN=Cc3cccc(O)c3O)cc2)n1`, the outcome was active.

On to `O=c1ccc2cc3c([nH]c4ccc(Br)cc43)oc-2c1O`, for which the result was inactive.

On to `CN(c1ccccc1)S(=O)(=O)c1ccc(NC(=O)c2ccc(-c3ccccc3)cc2)cc1`, for which the result was inactive.

Turning to `COc1ccc(NC(=S)Nc2ccc3nsnc3c2)cc1`, the result was inactive.

As to `Oc1cccc2cc3cccc(O)c3c(O)c12`, the result was active.

For the compound `Cc1cc(C(C#N)c2ccc(Cl)cc2)c(Cl)cc1NC(=O)c1cc(I)cc(I)c1O` (centres undefined), the outcome was inactive.

For `CCc1ccc(S(=O)(=O)/N=C2\C=C(Nc3cccc(C(=O)O)c3)C(=O)c3ccccc32)cc1`, the result was inactive.

For `Cn1c(O)c(C=NNC(=O)c2cc3ccccc3cc2O)c2ccccc21`, the outcome was inactive.

Regarding `COc1cc2c(cc1NC(=O)Nc1ccccc1)oc1ccccc12`, the outcome was inactive.

For `Oc1oc(-c2ccccc2Br)nc1C=Nc1ccccn1`, the outcome was active.

`Oc1ccccc1-c1nc2c3ccccc3c3ccccc3c2[nH]1`: the result was inactive.

For the compound `O=C(Nc1ccc2[nH]c(=S)sc2c1)Nc1ccccc1F`, the result was inactive.

On to `Cc1ccc(-c2csc3nc(C(C)C)oc(=O)c23)c(C)c1`, for which the result was inactive.
